Records with an inconclusive call do not appear. A number with no mark means an inactive call. Calls come from the whole dose curve; as a rule, active = well fitted activation curve with a large enough effect; inconclusive = small, poorly fitted or top-dose-only effect; inactive = no such curve, though single readings can be large or run the other way.
target: Rap guanine nucleotide exchange factor 3 (Homo sapiens) (UniProt O95398); assay: Confirmatory qHTS for agonist of cAMP-regulated guanine nucleotide exchange factor 3 (EPAC1) (AID 1645881); conditions: EPAC1 Rap1B BODIPY-GDP exchange fluorescence; series mostly up to 154 µM; activation: at the top concentration;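 note: EPAC1 catalysed release of BODIPY-GDP from Rap1B seen as fluorescence loss; 100% = effect of cAMP agonist control; nearly all actives have a fitted effect of over 75% in size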
Sequence (O95398 whole entry, looked up): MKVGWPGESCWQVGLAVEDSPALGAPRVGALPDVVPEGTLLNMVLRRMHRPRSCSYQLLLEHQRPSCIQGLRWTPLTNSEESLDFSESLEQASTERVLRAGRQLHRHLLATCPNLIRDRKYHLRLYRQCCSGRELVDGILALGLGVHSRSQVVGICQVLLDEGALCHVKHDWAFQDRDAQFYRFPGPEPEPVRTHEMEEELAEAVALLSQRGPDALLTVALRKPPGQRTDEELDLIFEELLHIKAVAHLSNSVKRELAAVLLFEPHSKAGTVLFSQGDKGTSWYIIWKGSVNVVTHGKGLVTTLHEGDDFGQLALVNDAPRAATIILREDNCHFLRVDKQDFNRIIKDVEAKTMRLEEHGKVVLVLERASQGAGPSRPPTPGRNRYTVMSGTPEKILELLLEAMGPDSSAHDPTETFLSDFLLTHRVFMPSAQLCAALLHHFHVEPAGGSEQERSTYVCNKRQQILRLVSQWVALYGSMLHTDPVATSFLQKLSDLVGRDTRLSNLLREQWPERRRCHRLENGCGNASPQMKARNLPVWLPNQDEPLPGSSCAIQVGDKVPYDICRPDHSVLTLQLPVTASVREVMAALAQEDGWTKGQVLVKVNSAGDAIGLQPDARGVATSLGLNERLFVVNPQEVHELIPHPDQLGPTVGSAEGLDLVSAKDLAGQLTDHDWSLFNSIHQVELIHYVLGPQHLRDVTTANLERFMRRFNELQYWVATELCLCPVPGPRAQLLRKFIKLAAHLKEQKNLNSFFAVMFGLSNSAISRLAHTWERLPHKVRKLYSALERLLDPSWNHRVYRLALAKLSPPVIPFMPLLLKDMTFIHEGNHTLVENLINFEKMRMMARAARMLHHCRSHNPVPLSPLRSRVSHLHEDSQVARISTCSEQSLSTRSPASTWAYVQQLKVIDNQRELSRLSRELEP

Question: Which “activation” value does the source give for O=C(O)c1cc(NN=C2c3ccccc3-c3ccccc32)ccc1Cl here?
Answer: -6.78%

Question: Which “activation” value does the source give for COc1cc(/C=C2\SC(=S)N(NC(=O)c3ccc(O)c(OC)c3)C2=O)ccc1O here?
Answer: 8.67%

Question: Which “activation” value does the source give for CC(C)=CCC[C@H](C)C[C@@H]1Cc2[nH][nH]c(=O)c2[C@H](c2ccc(F)cc2)O1 here?
Answer: -34.2%

Question: How did the “activation” value turn out when O=C(CSc1n[nH]c(=O)[nH]c1=O)Nc1ccc2c(c1)C(=O)c1ccccc1C2=O was run?
Answer: 20.2%

Question: Which “activation” value does the source give for Cc1ccc(C(=O)NNC(=O)c2ccccc2O)cc1S(=O)(=O)N1CCCCC1 here?
Answer: -3.79%

Question: Which “activation” value does the source give for CCCCN(CCCC)Cc1cc(=O)oc2cc(OC)ccc12 here?
Answer: -10.9%

Question: With CC(C)OP(=O)(OC(C)C)C1(NS(=O)(=O)c2ccc(Cl)cc2)C=C(Cl)C(=O)C(Cl)=C1 as the compound, how does the “activation” value read?
Answer: -1.54%

Question: Cc1ccc(N2CC(c3nc4ccccc4[nH]3)CC2=O)c(C)c1 (configuration not stated) was tested. Which “activation” value did it give?
Answer: 10.3%

Question: For CCCCN(CCCC)C1=Nc2ccccc2N/C1=C(/C#N)C(=O)OCC, which “activation” value is on record?
Answer: 15.8%

Question: O=C(O)c1ccc(COc2ccc3ccccc3c2/C=C2/NC(=O)N(Cc3ccc(F)cc3)C2=O)cc1 was tested. Which “activation” value did it give?
Answer: -7.3%

Question: How did the “activation” value turn out when Cc1ccc(Nc2c([N+](=O)[O-])c(=O)oc3ccccc23)cc1C was run?
Answer: -7.82%

Question: For O=C1C(=Cc2cn(-c3ccccc3)nc2-c2ccc(OCc3ccc(Cl)cc3)cc2)SC(=S)N1CCS(=O)(=O)O, which “activation” value is on record?
Answer: 19.8%

Question: Which “activation” value does the source give for C[C@@H]1CCCCCCCCC(=O)OCCN1C(=O)OC(C)(C)C here?
Answer: -8.77%

Question: How did the “activation” value turn out when Cc1cccc(OC(=O)Nc2ccc(C(=O)O)c(O)c2)c1 was run?
Answer: 1.1%

Question: With Cc1ccc2oc(=O)c3cnn(CC(=O)NC4CCC(C)CC4)c3c2c1 (configuration not stated) as the compound, how does the “activation” value read?
Answer: -8.88%

Question: With CCN(CC)S(=O)(=O)c1ccc2[nH]c(=O)cc(C(=O)Nc3ccc(C)c(S(=O)(=O)N(CC)CC)c3)c2c1 as the compound, how does the “activation” value read?
Answer: -11.7%

Question: O=C(COc1ccc(Cl)cc1Cl)c1ccc[nH]1 was tested. Which “activation” value did it give?
Answer: 19.7%

Question: For CCOC(=O)C1=C(C)NC(C)=C(C(=O)OCC)C1C(=O)OCC(=O)NCc1ccc(F)cc1, which “activation” value is on record?
Answer: -2.89%

Question: For CCc1c(C2(O)CCCCC2)[nH]c2c(C(=O)OC)cc(Cl)cc12, which “activation” value is on record?
Answer: 6.97%

Question: How did the “activation” value turn out when COc1ccc(/C=C/C(=O)c2ccccc2)c(OC)c1 was run?
Answer: 19.4%

Question: For COC1=C/C(=C/c2c(N)n3nc(-c4ccc(C)cc4)sc3nc2=O)C=CC1=O, which “activation” value is on record?
Answer: 29.5%

Question: With Cc1ccc2c(CC(=O)OCc3cc(=O)n4c(n3)sc3ccccc34)coc2c1 as the compound, how does the “activation” value read?
Answer: 5.38%

Source: PubChem BioAssay (NCATS)
